{"source": "PubChem BioAssay", "note": "Calls of active or inactive are those of the source.", "data": [{"assay": "CREB reporter modulators without forskolin, primary screen, cell-based, PC12, CRE-LacZ reporter, unstimulated (AID 1145)", "details": "no forskolin, luminescence, 4.5 h, higher = more signal, called active from +8 up or from −8 down", "values": [{"smiles": "CCOC(=O)C[C@H]1[C@H](OC(=O)c2ccccc2-c2ccccc2)[C@@H](NC(=O)c2ccc3ccccc3c2)c2cc(OCCCO)ccc2N1C(=O)c1ccccc1", "z-score": "2.94 (inactive)"}, {"smiles": "O=C1OCCC=C[C@H]2OC34C=CCN(Cn5nnc6ccccc65)C(=O)[C@H]3N(CCCO)C(=O)[C@@H]4C12", "note": "(stereo not given in full)", "z-score": "-0.903 (inactive)"}, {"smiles": "O=C(C1N=C(c2ccc(OCCCO)cc2)N(c2ccccc2)O1)N1CCCCC1", "note": "(stereo not given)", "z-score": "0.0918 (inactive)"}, {"smiles": "CCCCC[C@H]1OC[C@@]23C=C(Br)[C@@H](CC12)[C@@]1(CO1)C3=O", "note": "(stereo not given in full)", "z-score": "0.495 (inactive)"}, {"smiles": "C=CC[C@]1(C(=O)N2CCCCC2)N=C(c2ccc(OCCCO)cc2)O[C@H]1c1ccccc1CN=[N+]=[N-]", "z-score": "1.45 (inactive)"}, {"smiles": "COCCCNC(=O)[C@@H]1c2ccccc2C(=O)N(C(C)C)[C@H]1c1ccc(CO)cc1", "z-score": "-0.179 (inactive)"}, {"smiles": "CCCCN1CC=CC23O[C@@H]4/C=C\\CCC(C)OC(=O)C4[C@H]2C(=O)N(CCCO)[C@@H]3C1=O", "note": "(stereo not given in full)", "z-score": "0.0605 (inactive)"}, {"smiles": "CN(C)C(=O)[C@]1(CCC(=O)OC(C)(C)C)N=C(c2ccc(OCCCO)cc2)O[C@@H]1c1ccccc1CN=[N+]=[N-]", "z-score": "-0.744 (inactive)"}, {"smiles": "C=CCNC(=O)[C@@H]1[C@H]2C(=O)O[C@H](c3ccccc3)[C@H](c3ccccc3)N2[C@H](c2ccc(OCCO)cc2)[C@@]12C(=O)N(C(=O)OCCOC)c1ccc(C#Cc3ccc(OC)cc3)cc12", "z-score": "0.476 (inactive)"}, {"smiles": "CCCN1C(=O)[C@@]2(Cc3ccccc31)N=C(c1ccc(OCCCO)cc1)O[C@H]2c1ccccc1", "z-score": "2.07 (inactive)"}, {"smiles": "CC1CC/C=C\\[C@H]2OC34C=CCN(Cc5ccccc5)C(=O)[C@H]3N(C(CO)C(C)C)C(=O)[C@@H]4C2C(=O)O1", "note": "(stereo not given in full)", "z-score": "2.1 (inactive)"}, {"smiles": "C=C(COC)/C(=C/C[C@H](OC(=O)c1ccncc1)c1ccc(CO)o1)c1cnc2ccccc2c1", "z-score": "0.303 (inactive)"}, {"smiles": "COc1ccc(C#Cc2ccc3c(c2)[C@]2(C(=O)N3)[C@H](c3ccc(O)cc3)N3[C@H](c4ccccc4)[C@H](c4ccccc4)OC(=O)[C@H]3[C@@H]2C(=O)Nc2nc3ccccc3s2)cc1", "z-score": "0.389 (inactive)"}, {"smiles": "[N-]=[N+]=Nc1ccccc1C[C@@]1(C(=O)N2CCOCC2)N=C(c2ccc(OCCCO)cc2)O[C@@H]1c1ccccc1", "z-score": "1.64 (inactive)"}, {"smiles": "C=C[C@@H](CO)N(Cc1ccc(OC)cc1)S(=O)(=O)c1ccc(Br)cc1", "z-score": "-0.104 (inactive)"}, {"smiles": "COc1ccc(CCNC(=O)[C@@]2(Sc3ccc(C)cc3)CC(=O)N(Cc3ccccc3C(F)(F)F)[C@@H]2c2ccc(CO)cc2I)cc1", "z-score": "0.362 (inactive)"}, {"smiles": "CCOC(=O)C[C@H]1[C@H](OC(=O)c2ccccc2-c2ccccc2)[C@@H](NC(=O)c2ccc3ccccc3n2)c2cc(OCCCO)ccc2N1C(=O)Cc1ccc(OC)cc1", "z-score": "1.03 (inactive)"}, {"smiles": "C=CCN1Cc2ccccc2[C@@H]2OC(c3ccc(OCCCO)cc3)=N[C@]2(CC=C)C1=O", "z-score": "0.236 (inactive)"}, {"smiles": "O=C(Cc1ccccc1)[C@H]1C2C=CCCC(c3ccccc3)=C2CN1Cc1ccccc1", "note": "(stereo not given in full)", "z-score": "4.3 (inactive)"}, {"smiles": "C=CC[C@@]1(C(=O)NCCCOC)N=C(c2ccc(OCCCO)cc2)O[C@@H]1c1ccccc1N=[N+]=[N-]", "z-score": "-0.711 (inactive)"}, {"smiles": "COc1cccc(C)c1NC(=O)O[C@H]1[C@H](OC(=O)Nc2ccc3c(c2)OCO3)[C@@H](OC(=O)Nc2ccc3c(c2)OCO3)[C@@H](OC)O[C@@H]1CO", "z-score": "1.45 (inactive)"}, {"smiles": "C=CCC(OC(C)=O)[C@@H]1[C@@H](N(Cc2ccc(-c3ccccc3)cc2)C(=O)c2ccc(-c3ccccc3)cc2)c2cc(OCCCO)ccc2N1C(=O)c1ccc2ccccc2c1", "note": "(stereo not given in full)", "z-score": "-0.23 (inactive)"}, {"smiles": "COC(=O)C(CC#Cc1ccc2c(c1)[C@]1(C(=O)N2)[C@H](c2ccc(O)cc2)N2[C@H](c3ccccc3)[C@H](c3ccccc3)OC(=O)[C@H]2[C@@H]1C(=O)NC[C@H](O)c1ccccc1)C(=O)OC", "z-score": "-0.0566 (inactive)"}, {"smiles": "COc1cccc(C)c1NC(=O)O[C@H]1[C@H](OC(=O)Nc2ccccc2-c2ccccc2)[C@H](OC(=O)Nc2ccccc2-c2ccccc2)[C@@H](OC)O[C@@H]1CO", "z-score": "-0.207 (inactive)"}, {"smiles": "CCCCC(CC)C(O)C1C=CC2C(=O)N(c3ccccc3)C(=O)C2N1Nc1ccccc1F", "note": "(stereo not given)", "z-score": "-0.433 (inactive)"}, {"smiles": "C=CC[C@]1(C(=O)N2CCOCC2)COC(c2ccc(OCCCO)cc2)=N1", "z-score": "2.01 (inactive)"}, {"smiles": "CCOC(=O)C[C@H]1[C@H](OC(=O)Cc2ccc3c(c2)OCO3)[C@@H](NC(=O)C2CCCCC2)c2cc(OCCCO)ccc2N1C(=O)c1ccccc1", "z-score": "2.82 (inactive)"}, {"smiles": "O=C1O[C@@H](c2ccccc2)[C@@H](c2ccccc2)N2[C@@H](c3ccc(O)cc3)[C@]3(C(=O)Nc4ccc(C#CCCO)cc43)[C@@H](C(=O)N3CCN(c4ncccn4)CC3)[C@H]12", "z-score": "-0.554 (inactive)"}, {"smiles": "O[C@@H](Cc1ccccc1)[C@@H](/C=C/C1CC1)N(CC#Cc1ccccc1)Cc1ccccc1Br", "z-score": "2.41 (inactive)"}, {"smiles": "CCCC1(C(=O)OC)C=C2C(=C(C)C(=O)C2C)CN1", "note": "(stereo not given)", "z-score": "2.3 (inactive)"}, {"smiles": "O=C1C2C=CC(C(O)c3ccco3)N(Nc3ccccc3F)C2C(=O)N1c1ccccc1", "note": "(stereo not given)", "z-score": "-0.136 (inactive)"}, {"smiles": "COc1ccc([Si](C)(C)[C@@H]2[C@@H](CCO)O[C@]3(C(=O)N(Cc4ccccc4)c4ccc(N5C(=O)c6cccc7cccc5c67)cc43)[C@H]2C)cc1", "z-score": "2.39 (inactive)"}, {"smiles": "CC(C)=C1C(=O)C(c2ccccc2)=C2CN3C(=O)N(CCc4ccccc4)C(=O)[C@]3(Cc3ccc(C(F)(F)F)cc3)[C@H]21", "z-score": "0.966 (inactive)"}, {"smiles": "CCCCCN1CC=CC23O[C@@H]4/C=C\\CCC(C)OC(=O)C4[C@H]2C(=O)N(C(CO)C(C)C)[C@@H]3C1=O", "note": "(stereo not given in full)", "z-score": "-1.58 (inactive)"}, {"smiles": "COC(=O)[C@@]1(Cc2ccc(OC)cc2)[C@H]2c3cc(C(=O)N4CCCC4)n(CCO)c3C[C@H]2CN1C(=O)c1ccccc1", "z-score": "0.773 (inactive)"}]}]}
